# Bioassay records as filed in PubChem BioAssay.
# Shown are actives, neighbours in structure and some others; about 2.6% of the full set was active somewhere.
# p53 reactivation: restores transcriptional activity of mutant p53. H1299 p53-A138V BP100-luciferase reporter, luminescence, 24 h. Potency, µM (titrated, usually from 92.2 µM), for inactives: at the top dose activity change, positive = activation, actives largely listed as activators. hit rate 0.063% among 320,000; active means well fitted activation curve with a large enough effect; inconclusive means small, poorly fitted or top-dose-only effect; inactive means no such curve, though single readings can be large or run the other way; further: potency means the concentration at half of the fitted maximal effect; % of control where 0% means no effect; nearly all actives have a fitted effect of over 45% in size
#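 H1299 (p53-null), stable ts p53-A138V + BP100-Luc; 1000 cells/well, Opti-MEM/10% FBS; cpd 4 pt, 1:5; 24 h, 37 deg C, 5% CO2; detection reagent 10 min RT; luminescence.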
# TRPV1 PAM: potentiators of human vanilloid receptor 1 (TRPV1); Q8NER1; TRPV1-expressing cells, Fluo-8 calcium influx, capsaicin EC20 potentiation; potentiation, % at 8.33 µM; hit rate 0.02% among 320,000; AID 540277; in the data active means potentiation above about 80%; inconclusive means between about 30% and that limit; further: 0% is about no effect
# Target sequence (Q8NER1 whole entry, looked up): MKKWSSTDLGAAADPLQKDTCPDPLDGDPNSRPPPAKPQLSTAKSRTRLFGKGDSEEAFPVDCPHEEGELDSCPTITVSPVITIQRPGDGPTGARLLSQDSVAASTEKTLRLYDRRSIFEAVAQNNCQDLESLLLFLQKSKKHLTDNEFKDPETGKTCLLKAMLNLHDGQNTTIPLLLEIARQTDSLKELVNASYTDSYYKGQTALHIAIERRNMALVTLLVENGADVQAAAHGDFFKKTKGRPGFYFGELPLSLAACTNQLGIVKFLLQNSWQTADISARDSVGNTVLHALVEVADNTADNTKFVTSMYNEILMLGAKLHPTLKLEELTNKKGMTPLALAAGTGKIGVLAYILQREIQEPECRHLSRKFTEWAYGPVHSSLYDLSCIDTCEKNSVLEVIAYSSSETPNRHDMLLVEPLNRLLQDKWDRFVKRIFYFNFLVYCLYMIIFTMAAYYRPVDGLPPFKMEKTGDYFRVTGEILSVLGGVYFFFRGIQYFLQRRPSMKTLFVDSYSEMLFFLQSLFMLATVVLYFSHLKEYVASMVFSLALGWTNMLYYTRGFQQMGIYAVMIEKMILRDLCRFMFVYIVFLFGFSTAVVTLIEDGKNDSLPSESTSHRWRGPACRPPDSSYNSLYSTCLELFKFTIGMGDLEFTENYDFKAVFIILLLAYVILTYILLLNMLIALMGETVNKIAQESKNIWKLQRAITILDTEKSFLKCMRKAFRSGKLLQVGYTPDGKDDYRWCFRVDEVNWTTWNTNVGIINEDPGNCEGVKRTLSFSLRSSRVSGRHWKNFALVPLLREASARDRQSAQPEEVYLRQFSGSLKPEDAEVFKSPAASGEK
#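 Cells expressing TRPV1 were dye-loaded with Fluo-8 and read kinetically: 10 s baseline, 3 min after compound (agonist portion), then 2 min after EC20 capsaicin (allosteric enhancer portion). Calcium-bound dye fluorescence at 480/520 nm.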
# TRPV1 agonist: agonists of human vanilloid receptor 1 (TRPV1). Q8NER1. TRPV1-expressing cells, Fluo-8 calcium influx, agonist mode. activation, % at 8.33 µM. hit rate 0.19% among 320,000. AID 540275; in the data active means activation above about 80%; inconclusive means between about 30% and that limit; further: 0% is about no effect
#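 Fluo-8 calcium influx in TRPV1-expressing cells, kinetic read (ex 480/em 520 nm). Compound added and read 3 min for agonist activity, followed by capsaicin at EC20 final and 2 min further read for enhancement.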
# KCNH2 WT inh: KCNH2 (human, wildtype) channel inhibition; U2OS, BacMam KCNH2, thallium flux FluxOr; stronger effect = lower value; activity change, % at 1.84 µM; hit rate 0.37% among 340,000;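 active means maximum activity change below -70%; inconclusive means maximum activity change between -70% and -50%; inactive means maximum activity change above -50%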; further: on the % scale 0 is the no-effect control and ±100 the full control effect
#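 U2OS cells were transduced with wild-type KCNH2 virus (2.03 x 10^8 / mL) for 4 h at room temperature, then cultured overnight at 37 C. Thallium flux was read with FluxOr dye. Rate constants were normalized to DMSO controls.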
# ClpP mod: qHTS Assay for Activators of ClpP | purified B. subtilis ClpP, FRET peptide cleavage, 20 min | ATP-dependent Clp protease proteolytic subunit (Bacillus subtilis (strain 168)), P80244 | hit rate 1.9% among 340,000 | Potency, µM (series often up to 57.5 µM), for inactives: at the top dose activity change, negative = active; active means well fitted falling curve with a large enough effect; inconclusive means small, poorly fitted or top-dose-only effect; inactive means no such curve, though single readings can be large or run the other way; further: potency means the concentration at half of the fitted maximal effect; the source files actives as falling curves though it sought activators and does not explain the sign; nearly all actives have a fitted effect of over 65% in size
#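 FRET quenching reversal measured ClpP activation: 10 microg/mL B. subtilis ClpP at pH 8 with the FRET-FV decapeptide, read at 430 nm after 320 nm excitation. The 20-min minus 0-min signal was scaled between DMSO/no-enzyme wells and ADEP (5.8 microM final).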
# KCNH2 3.1 inh: blocks the human KCNH2 3.1 channel isoform. U2OS KCNH2 3.1, thallium flux FluxOr; stronger effect = lower value. activity change, % (tested at about 1.8 µM). hit rate 0.95% among 340,000. AID 720553;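 active means maximum activity change below -70%; inconclusive means maximum activity change from -70% to -50%; inactive means maximum activity change above -50%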;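 further: thallium influx rate constant from kinetic fluorescence after stimulation buffer; on the % scale 0 is the no-effect control and ±100 the full control effect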
#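 Thallium flux read-out: FluxOr dye with Red40 quencher in HBSS/HEPES, 45 min at RT. Rate constants from kinetic reads were normalized to positive and negative DMSO controls. Cells: U2OS virally expressing the 3.1 isoform.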
# Starred values were filed as active, the others as inactive; ? = inconclusive; / = not tested or not shown.
SMILES,p53 reactivation,TRPV1 PAM,TRPV1 agonist,KCNH2 WT inh,ClpP mod,KCNH2 3.1 inh
COc1ccc(-c2nc3scc(CCNS(=O)(=O)c4ccc(F)cc4F)n3n2)cc1OC,/,/,/,/,-4%,/
CCn1c(SCC(=O)Nc2sc(C)c(C)c2C#N)nnc1C(C)C,-3%,-7,2,-6,-1%,14
Cc1ncoc1C(=O)Nc1ccc(Oc2ccccc2)cc1,?,-23,84*,3,0%,-16
O=S(=O)(Cc1ccccc1)c1ccccc1-c1nnc(-c2ccccc2)o1,-1%,/,/,-16,44%,?
O=C(COC(=O)CCCN1C(=O)c2cccc3cccc(c23)C1=O)Nc1cccc(C(F)(F)F)c1,-7%,0,4,9,28µM*,-1
CC(C)(C)c1ccc(C(=O)NC(=O)COC(=O)c2ccc(Br)o2)cc1,1%,/,/,0,32µM*,13
O=C(NC1CCCCC1)N(CCN1CCOCC1)Cc1cc2cc3c(cc2[nH]c1=O)OCCO3,-3%,22,-1,-18,35µM*,12
O=C(/C=C/c1ccc(F)cc1)NCCCN1CCN(CCCNC(=O)/C=C/c2ccc(F)cc2)CC1,1%,8,4,-43,0%,-92*
O=C(CN(Cc1ccco1)S(=O)(=O)c1ccccc1)N/N=C/c1ccccc1C(=O)O,-3%,23,-4,-2,/,-104*
COc1ccc(Nc2nc(N)nc(CN3CCC(Cc4ccccc4)CC3)n2)cc1,-5%,1,2,-41,0%,-116*
C(=C\c1nnc(-c2cccs2)o1)/c1ccccc1,24%,-21,?,13,14µM*,3
Cn1c(NCCO)nc2c1c(=O)n(Cc1cccc(F)c1)c(=O)n2C,/,/,/,/,1%,/
COc1cccc(-c2sc3ccc(OC)cc3c2-c2ccc(O)cc2)c1,-3%,3,3,/,28µM*,/
COc1cc2c(cc1OC)C(c1cc3cc(OC)c(OC)cc3[nH]c1=O)N(C(=O)C1CC1)CC2 (stereo not drawn),1%,/,/,0,28µM*,-1
COc1cc(N)c(NC(=O)/C=C/c2nc3cc(OC)c(OC)cc3[nH]2)cc1OC,/,/,/,/,4%,/
CCCCNC(=O)C1(C)CCCCN1C(=O)c1c(Cl)cccc1Cl (stereo not drawn),/,/,/,/,1%,/
O=C(NCc1ccco1)c1cnn2c1NC(c1ccc(Br)cc1)CC2C(F)(F)F (stereo not drawn),-6%,-2,1,-71*,-1%,0
COc1cc2nc(N3CCCCC3)nc(NC3CC3)c2cc1OC,/,/,/,/,4%,/
COc1ccc2c(c1)c1c(c(=O)n(Cc3ccccc3)c(=O)n1CC(=O)NCc1ccc(C)cc1)n2C,/,/,/,/,1%,/
O=C(CSc1nc2ccccc2c(=O)n1Cc1ccco1)N1CCN(c2ccccc2)CC1,22%,-11,?,-104*,-17%,-107*
OC(COc1ccc(F)cc1)CN1CCN(CC(O)COc2ccc(F)cc2)CC1 (stereo not drawn),8%,-4,0,-29,/,-74*
Cc1cc(N2CCN(S(=O)(=O)c3ccc(Cl)cc3)CC2)c2ccccc2n1,-6%,0,-3,?,?,-95*
Cc1ccc(OC(=O)COc2ccccc2)c(-n2nc3ccccc3n2)c1,?,-3,?,12,32µM*,-4
Cc1occc1C(=O)NC(C)C12CC3CC(CC(C3)C1)C2 (stereo not drawn),-1%,-7,23,28,/,8
Cc1cc(C)c2c(n1)sc1c(-c3ccccc3)c(C#N)c(N)nc12,1%,-2,5,-244*,58%,-184*
SMILES,p53 reactivation,TRPV1 PAM,TRPV1 agonist,KCNH2 WT inh,ClpP mod,KCNH2 3.1 inh
CC1CCN(CCCCOc2ccc(Cl)cc2)CC1,-3%,?,1,54,/,-76*
O=C(CCCN1C(=O)c2cccnc2Oc2ccc(Cl)cc21)NCc1ccccc1F,/,/,/,/,0%,/
COc1ccc(C(=O)N2CCCCC2c2cc(C(=O)NCc3ccccc3)no2)cc1 (stereo not drawn),/,/,/,/,-2%,/
Clc1ccc(-c2nnc(CSc3nnc(-c4cccs4)n3Cc3ccccc3)o2)cc1,-1%,2,2,-125*,-4%,-86*
CCOC(=O)C1(CCc2ccccc2)CCN(Cc2cnc(N(C)C)s2)CC1,3%,-13,4,-86*,/,-112*
Cc1ccc(NC(=O)N(CCCN2CCOCC2)Cc2cc3cc4c(cc3[nH]c2=O)OCO4)cc1,17%,-1,16,0,-2%,12
CCc1ccc(NC(=O)CSc2nc3ccccc3c(=O)n2CCNC(C)=O)cc1,/,/,/,/,0%,/
O=C1c2ccccc2C(c2nnnn2Cc2ccccc2)N1Cc1ccc2c(c1)OCO2 (stereo not drawn),/,/,/,/,-3%,/
COc1cccc(C(=O)NCCCN2CCN(CCCNC(=O)c3cccc(OC)c3)CC2)c1,-9%,1,-3,?,1%,-76*
COc1cc(-c2nnc(-c3cc(-c4ccccc4)nc4ccccc34)o2)cc(OC)c1OC,/,/,/,3,/,-35
Nc1nc(N)c(-c2ccccc2)s1,/,/,/,/,-1%,/
N=c1n(Cc2ccc(Cl)cc2)c2ccccc2n1CC(O)COc1ccccc1 (stereo not drawn),-11%,7,1,?,/,-85*
c1ccc(N2CCN(Cc3nnc(-c4ccc5c(c4)OCO5)o3)CC2)cc1,/,/,/,/,-8%,/
CCCn1c(S(=O)(=O)O)nc2ccccc21,-5%,-10,-1,-18,/,14
CCOC(=O)Cc1ccc(NC(=O)NC(C)c2c(-n3cccc3)sc(C)c2C)cc1 (stereo not drawn),/,/,/,/,-3%,/
Cc1ccccc1NC(=O)COc1ccccc1C(=O)Nc1ccccc1,/,/,/,/,-25%,/
Clc1ccccc1Cn1c(/C=C/c2ccco2)nc2ccccc21,26%,-5,13,2,28µM*,-18
O=C(Nc1cccc(-c2cccc(F)c2)c1)C1CCN(Cc2ccc(CO)o2)CC1,2%,-11,3,8,1%,-13
Cc1cccc(C)c1NC(=O)Cn1nc(C)c2sc3ccccc3c2c1=O,/,/,/,/,4%,/
COc1cccc(CN2CCc3ccc(NC(=O)CCc4ccc(C)cc4)cc3C2)c1O,-4%,-1,12,25,0%,-81*
O=C(CCSc1ccc(Cl)cc1)NCc1ccncc1,-1%,-24,86*,2,-1%,-5
O=C(NCc1cccs1)c1ccc(CSc2nc3cccnc3n2Cc2ccccc2)cc1,/,/,/,/,4%,/
